Bioassay records: PubChem, The Scripps Research Institute Molecular Screening Center
Only some compounds are listed: those with a hit (about 4.1% of all), similar ones and a draw of the others.
ssDAF12 agonist = activators of S. stercoralis DAF-12 nuclear receptor. AID 652126. activation, % at 6.8 µM. HEK293 ssDAF-12/GRIP1 lit1-tk-luc reporter, luminescence; % of 3 µM dafachronic acid response. 370,000 compounds, 1% hits;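 active = activation above the mean over all tested compounds plus 3 SD, cut at about 0.9% in these data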;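 note: 0% = DMSO-only wells and 100% = 3 µM delta7-dafachronic acid wells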
DAX1 inh-1 = blocks DAX1 repression of SF-1 activated StAR promoter. inhibition, % at 6.8 µM. HEK293T StAR-luciferase reporter, SF-1/DAX-1 repression relief. 370,000 compounds, 1.1% hits;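 active = inhibition above the mean over all tested compounds plus 3 SD, cut at about 3.6% in these data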;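 note: 0% = DAX-1 cells with DMSO and 100% = cells lacking DAX-1 with DMSO; higher inhibition means more luminescence from relief of DAX-1 repression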
hgDAF-12 ag = activates the H. glycines DAF-12 receptor ligand-binding domain; HEK293 GAL4-hgDAF12 UAS-luciferase reporter, agonist luminescence; normalized to butyrate control; activation, % at 6.8 µM; 370,000 compounds, 1.8% hits; AID 687014;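 active = activation above a cutoff set at the mean of all screened compounds plus 3 SD, cut at about 10% in these data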;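 note: 0% = DMSO wells and 100% = sodium butyrate wells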
DAX1 inh-2 = inhibitors of human orphan nuclear receptor DAX1 (NR0B1) | HEK293 Gal4-DAX1 luciferase reporter, luminescence | 340,000 compounds, 0.99% hits | P51843 | inhibition, % at 6.75 µM;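 active = inhibition above the mean over all tested compounds plus 3 SD, cut at about 4.2% in these data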;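 note: 0% = DAX1-transfected cells with DMSO and 100% = empty-vector control cells with DMSO; inhibition shows as a rise in luminescence from relieved DAX1 repression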
Target sequence (P51843 207-470 limits assumed): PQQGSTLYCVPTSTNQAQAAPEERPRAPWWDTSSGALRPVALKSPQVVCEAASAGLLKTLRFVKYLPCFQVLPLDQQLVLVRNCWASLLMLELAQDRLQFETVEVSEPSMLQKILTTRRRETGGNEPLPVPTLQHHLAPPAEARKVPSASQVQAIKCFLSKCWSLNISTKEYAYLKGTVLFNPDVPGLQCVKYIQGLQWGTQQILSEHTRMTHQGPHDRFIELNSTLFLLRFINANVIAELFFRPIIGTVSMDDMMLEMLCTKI
hcDAF12 agonist = activates DAF-12 receptor from parasite H. contortus. activation, % at 6.8 µM. AID 652067. HEK293 hcDAF-12 lit1-tk-luc reporter, luminescence; 0% DMSO, 100% Δ7-dafachronic acid. 370,000 compounds, 1.4% hits;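 active = activation above the mean of all tested compounds plus 3 SD, cut at about 5.5% in these data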;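 note: 100% = response to 3 µM Δ7-dafachronic acid high control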
An asterisk follows results filed as active; . = no result shown.

SMILES	ssDAF12 agonist	DAX1 inh-1	hgDAF-12 ag	DAX1 inh-2	hcDAF12 agonist
COC(=O)CCC(=O)CN	-0.8	1.2	-2.4	4.7*	0.0
COc1ccccc1CCn1cnc(-c2ccc(F)cc2F)c1CC(C)C	-1.4	-0.1	-0.1	.	-1.3
COC(=O)[C@]12C[C@H](CC(=O)NCc3ccc(C)o3)C(=O)N(Cc3ccccc3)C1=C[C@H](COCc1ccccc1)O[C@@H]2C	-0.5	-1.6	0.7	.	-1.1
CN(CCCNC(=O)c1cn(C)c2ccc(S(=O)(=O)N(C)C)cc2c1=O)c1ccccc1	-0.5	-2.2	1.4	5.3*	-0.8
COc1ccccc1N1CCN(Cc2ccsc2)CC1	1.1*	0.8	-0.2	0.8	0.9
Cc1cc(OCC(=O)N2CCC(C(N)=O)CC2)c2c(C)cc(=O)oc2c1	-1.8	-0.7	-1.9	7.5*	0.1
Cc1cc(NC(=O)CCc2c[nH]c3ccccc23)ccc1Oc1cccnc1	-1.0	1.2	5.8	.	1.5
O=C(O)c1cccc(N2C(=O)c3ccc(C(=O)c4cccc([N+](=O)[O-])c4)cc3C2=O)c1	5.8*	0.2	2.8	0.4	-0.4
Cc1ccc2c(c1)c(-c1csc(N)n1)c(C)n2C	1.6*	0.4	1.8	0.1	2.9
CC1CCN(c2ccc(C(=O)O)cc2NS(=O)(=O)c2ccccc2)CC1	-1.9	0.2	-1.4	.	-3.3
CCOC(=O)[C@@]12CCCC=C1N(CCc1ccc(Cl)cc1)C(=O)[C@H]2CC(=O)NCc1cccc(C(F)(F)F)c1	-1.9	-1.1	4.0	.	-2.5
CCN(C(=O)CCc1cn(CC)c2ccccc12)c1ccc(Oc2cccnc2)cc1	-0.3	3.6*	11.4*	.	-0.8
Cc1cccc(-c2nc(NCCCN(C)C)c3ccccc3n2)c1	1.1*	0.3	-0.2	0.0	1.2
C/C(C=NNC(=O)CSc1nnc(-c2ccc(Cl)cc2)n1-c1ccccc1)=C\c1ccccc1	-1.3	-0.1	0.5	.	-1.3
COc1ccc2[nH]c3c(c2c1)CCN[C@]31C(=O)Nc2ccccc21	-0.1	-1.1	2.5	.	0.0
Cc1ccc(/C=C2\CCC(C3CCCC3)C2=O)cc1 (stereo not given)	0.9*	-0.3	7.8	4.5*	-1.7
Clc1ccc(-n2c(Cc3cccs3)nnc2SC/C=C/c2ccccc2)cc1	-1.3	-0.5	-0.9	.	0.9
CC(C)(C)SCCNC(=O)c1ccccc1	0.1	1.9	7.1	2.6	1.5
O=c1c2c(nc3cc(-c4ccc(Cl)cc4)[nH]n13)CCS2	0.3	2.6	11.0*	3.2	4.5
O=C1c2ccccc2C(=O)N1CCCc1c[nH]c2ccccc12	-1.0	0.6	-0.2	0.1	-0.2
CSc1nsc(SCC(=O)NC2CCCCC2)n1	0.1	1.2	3.1	0.0	5.6*
COc1cccc(CN2CCNC(=O)C2CC(=O)N(C)CCC2CCOCC2)c1OC (stereo not given)	-1.5	-1.9	2.6	6.1*	0.7
O=C(CSC1=NCCS1)Nc1nc2ccccc2s1	1.2*	0.0	4.3	0.7	1.3
O=C(N/N=C/c1c[nH]c2ccc(Br)cc12)C1CC1	-1.1	-0.3	-0.1	0.3	-0.6
CC1CCCN(C(=O)CSc2nnc(-c3cccs3)o2)C1 (stereo not given)	-0.7	1.5	11.5*	0.4	3.0
SMILES	ssDAF12 agonist	DAX1 inh-1	hgDAF-12 ag	DAX1 inh-2	hcDAF12 agonist
Cc1cc(=O)[nH]c(SCC(=O)Nc2cccc(C)c2C)n1	-1.6	-1.7	-3.2	.	-0.6
O=C(Nc1ccc(Cl)cc1Cl)OC1CCC12CCC(c1ccccc1)CC2 (stereo not given)	-1.2	.	-1.0	.	-1.6
COc1cc(OC)cc(-c2nc3ccccc3c(=O)n2OC(=O)c2ccccc2C)c1	-1.3	-0.3	11.8*	-1.4	-0.9
CCCNC(=O)Nc1nc2ccccc2s1	-0.2	3.0	12.4*	4.4*	3.4
O=C(O)c1ccccc1-c1ccccc1C(=O)Nc1ccc(-c2nc3cc(Cl)ccc3o2)cc1	-1.0	1.5	5.5	-0.7	2.3
Cc1c(C#N)c(O)n(CCO)c(=O)c1N=Nc1ccc(S(N)(=O)=O)cc1	-1.9	-1.4	-1.6	0.1	-0.9
